A number with no mark means an inactive call. No rule for the calls is given here.
system: Aerobactin synthetase IucA (Klebsiella pneumoniae hvKP1); assay: IucA enzyme inhibition, primary screen, biochemical, Spectrum library (AID 1346200); details: malachite green pyrophosphate, A620, at 8 µM, active compounds read low;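 also: 100% = wells without compound and 0% = wells lacking enzyme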

SMILES | activity remaining [%]
COC(=O)c1c(C)cc(O)cc1O | 89.5
COc1ccc2c(c1)OC1(O)COc3cc(OC)c(OC)cc3C1=C2 (stereo not given) | 107
CC1=C2[C@@H](CC1)[C@@H](C)CC[C@@H]2/C=C(\C)C(=O)O | 113
CC1(C)O[C@@H]2[C@@H](CO[C@@]3(COS(N)(=O)=O)OC(C)(C)O[C@@H]23)O1 | 115
C=C1CCC2C(CC2(C)C)C(=C)CC/C1=N/O (stereo not given) | 105
COc1cc(O)c2c(=O)cc(-c3ccc(OC)c(-c4c(O)cc(O)c5c(=O)cc(-c6ccc(O)cc6)oc45)c3)oc2c1 | 118
COc1cc2ccc(=O)oc2c(O)c1O | 112
COc1c(-c2coc3cc4c(cc3c2=O)CC(OC(C)=O)C(C)(C)O4)ccc2c1C=CC(C)(C)O2 (stereo not given) | 103
CCOC(=O)c1c(C)cc(O)cc1O | 119
OC(CCN1CCCCC1)(c1ccccc1)c1ccccc1 | 95.4
COc1cc(OC)c2ccc(=O)oc2c1 | 112
COc1c(O)cc2c(-c3ccccc3)cc(=O)oc2c1OC | 130
COc1ccc(C(Cl)=C(c2ccc(OC)cc2)c2ccc(OC)cc2)cc1 | 117
COC1=CC(=O)C(O)=C/C1=C\C=C\c1ccccc1 | 106
O=C(O)CCNC(=O)c1ccccc1 | 103
CO[C@H]1C[C@H](O[C@H]2[C@H](C)[C@@H](OC3O[C@H](C)C[C@H](N(C)C)[C@H]3OC(C)=O)[C@@H](C)C[C@]3(CO3)C(=O)[C@H](C)[C@@H](OC(C)=O)[C@@H](C)[C@@H](C)OC(=O)[C@@H]2C)O[C@@H](C)[C@@H]1OC(C)=O (stereo not given in full) | 116
CCN(CCO)CCCC(C)Nc1ccnc2cc(Cl)ccc12 (stereo not given) | 109
CCN(CC)Cc1ccc(Nc2ccnc3cc(Cl)ccc23)cc1O | 102
CC(=O)Oc1ccc(C(c2ccc(OC(C)=O)cc2)c2ccccn2)cc1 | 82.7
O=c1oc2cc(O)ccc2s1 | 110
CCCCCC1C(=O)CCC1CC(=O)OC (stereo not given) | 118
COC(=O)C[C@H]1C2(C)CC34OC5(C)O[C@@]6([C@H](OC)C(OC(=O)C(C)C)[C@]7(C)C(/C(=C(/OC)C(C)C)C(=O)O[C@H]7c7ccoc7)[C@@]6(O5)[C@H](OC)[C@@]3(OC)C2OC(C)=O)[C@]14C (stereo not given in full) | 119
O=c1ccc2ccc(O)cc2o1 | 94.5
Nc1nc(N)c2nc(CNc3ccc(C(=O)NC(CCC(=O)O)C(=O)O)cc3)cnc2n1 (stereo not given) | 102
COc1ccc(-c2cc(=O)c3c(O)c(OC)c(OC)c(OC)c3o2)cc1OC | 80.1

From PubChem BioAssay
